According to PubChem BioAssay (EPA / NIEHS):
Inconclusive results are not listed. Some compounds were tested as several samples or in several runs, with calls that do not always agree. Activity calls are given as the source filed them. The calls were made as follows, unless noted: active = hit-call score of the fitted dose curve at least 0.9, where 1 is the maximum; inactive = score below 0.9.

Legend:
CD69, CD69 (gene 969) = test: BSK_SAg_CD69: BioMAP Diversity Plus: SAg Assay for CD69 Biomarker Activity (AID 2283089); settings: primary human HUVEC with PBMC; actives raise or lower the signal;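 as to AC50: cell surface CD69 protein quantified by ELISA with fluorescence detection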
In short: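 Values derive from bidirectional fitting relative to DMSO vehicle. Cells: umbilical vein endothelium plus peripheral blood mononuclear cells, treated 24 h before fluorescent ELISA for CD69.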

[1] = read-out: Monocyte Chemoattractant Protein-1 (MCP1), CCL2 (gene 6347); test: BSK_SAg_MCP1: BioMAP Diversity Plus: SAg Assay for Monocyte Chemoattractant Protein-1 (MCP1) Biomarker Activity (AID 2283090); settings: primary human HUVEC with PBMC; actives raise or lower the signal
In short: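 Values derive from bidirectional fitting of ELISA-measured MCP1 against DMSO controls. Readings were taken 24 h after dosing human vascular endothelial cells co-cultured with peripheral blood mononuclear cells under superantigen stimulation.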

[2] = read-out: E-selectin (Homo sapiens) (UniProt P16581); test: BSK_SAg_Eselectin: BioMAP Diversity Plus: SAg Assay for Eselectin Biomarker Activity (AID 2283091); settings: primary human HUVEC with PBMC; actives raise or lower the signal
In short: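 Co-culture: HUVEC + PBMC. Dose compound; 24 h. ELISA for E-selectin. Bidirectional fit vs DMSO.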

[3] = BSK_SAg_PBMCCytotoxicity: PBMC Cytotoxicity Assessment in the BioMAP Diversity Plus: SAg Assay (AID 2283093); settings: primary human HUVEC with PBMC;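 also: PBMC viability measured as Alamar Blue reduction fluorescence at 546/580 nm; fitted both ways against DMSO so a hit may be loss or gain of signal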;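 as to AC50: PBMC superantigen activated with SEB plus TSST-1 one hour after compound addition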
In short: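 Alamar Blue reduction (6 h, ex/em 546/580 nm) read after 90 h culture of PBMC pre-dosed 1 h then stimulated with SEB plus TSST-1, 20 ng/mL each. Gain or loss of signal fitted relative to DMSO.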

[4] = read-out: Interleukin-8 (IL8), CXCL8 (gene 3576); test: BSK_SAg_IL8: BioMAP Diversity Plus: SAg Assay for Interleukin-8 (IL8) Biomarker Activity (AID 2283094); settings: primary human HUVEC with PBMC; actives raise or lower the signal
In short: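 HUVEC/PBMC co-culture, 24 h post-dose; IL-8 by ELISA. Gain or loss of signal fitted bidirectionally vs DMSO baseline.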

[5] = BSK_SAg_Proliferation: Cell Proliferation Assessment in the BioMAP Diversity Plus: SAg Assay (AID 2283095); settings: primary human HUVEC with PBMC;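 also: relative cell number as total protein by SRB absorbance in sub-confluent culture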
In short: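 HUVEC/PBMC co-culture, 96-well. TCA-fixed (10%), 0.1% SRB stain, A560 at 96 h. Protein content used as viability readout; bidirectional fitting vs DMSO control.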

[6] = BSK_SAg_SRB: Viability Assessment in the BioMAP Diversity Plus: SAg Assay (AID 2283096); settings: primary human HUVEC with PBMC;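 also: cells read one day after compound addition; hits may be either gain or loss of signal compared with DMSO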
In short: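 SRB absorbance at 560 nm served as the viability read-out. Cells (HUVEC plus peripheral blood mononuclear cells) were TCA-fixed and stained 24 h post-dosing; activity fitted in both directions against DMSO controls.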

[7] = target: human CYP2A6, CYP2A6 (gene 1548) (UniProt P11509); test: NVS_ADME_hCYP2A6: NovaScreen (NVS) CYP450-related Enzyme Activity (ADME) Assay for human CYP2A6 (AID 2283099; active = hit-call score of the fitted dose curve at least 0.9, where 1 is the maximum)
In short: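 Fluorescent substrate turnover by recombinant CYP2A6 (insect cell source), 0.5 h read. Screen: 10 uM, duplicate; threshold hits (e.g. 30% inhibition) → singleton concentration-response, top 20 uM. Positive and negative controls on every plate.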

[8] = target: human CYP19A1, CYP19A1 (gene 1588) (UniProt P11511); test: NVS_ADME_hCYP19A1: NovaScreen (NVS) CYP450-related Enzyme Activity (ADME) Assay for human CYP19A1 (AID 2283098; active = hit-call score of the fitted dose curve at least 0.9, where 1 is the maximum;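 as to AC50: potency for inhibitors seen as loss of fluorescent enzyme signal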)
In short: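 Primary testing was in duplicate at a single 10 uM concentration, with actives followed up in concentration-response series. Fluorescence read-out of recombinant enzyme activity at 0.5 h, cell-free. Acetonitrile was the negative-control baseline.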

Measured: AC50

Sequence of human CYP19A1, CYP19A1 (gene 1588) (P11511 whole entry, looked up): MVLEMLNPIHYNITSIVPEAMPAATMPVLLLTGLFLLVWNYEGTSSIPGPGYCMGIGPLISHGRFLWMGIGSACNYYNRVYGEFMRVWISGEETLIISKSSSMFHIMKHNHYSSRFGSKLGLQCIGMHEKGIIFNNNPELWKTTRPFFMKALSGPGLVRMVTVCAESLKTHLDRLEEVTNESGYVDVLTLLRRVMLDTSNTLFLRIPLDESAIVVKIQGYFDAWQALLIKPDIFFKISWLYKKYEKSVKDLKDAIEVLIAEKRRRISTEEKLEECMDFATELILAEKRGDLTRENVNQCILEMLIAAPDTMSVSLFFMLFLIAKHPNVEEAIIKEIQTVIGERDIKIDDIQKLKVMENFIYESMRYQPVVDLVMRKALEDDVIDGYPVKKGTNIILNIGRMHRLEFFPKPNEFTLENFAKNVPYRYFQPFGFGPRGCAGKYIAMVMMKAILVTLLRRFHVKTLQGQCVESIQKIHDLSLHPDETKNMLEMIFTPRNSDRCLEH
Sequence of human CYP2A6, CYP2A6 (gene 1548) (P11509 whole entry, looked up): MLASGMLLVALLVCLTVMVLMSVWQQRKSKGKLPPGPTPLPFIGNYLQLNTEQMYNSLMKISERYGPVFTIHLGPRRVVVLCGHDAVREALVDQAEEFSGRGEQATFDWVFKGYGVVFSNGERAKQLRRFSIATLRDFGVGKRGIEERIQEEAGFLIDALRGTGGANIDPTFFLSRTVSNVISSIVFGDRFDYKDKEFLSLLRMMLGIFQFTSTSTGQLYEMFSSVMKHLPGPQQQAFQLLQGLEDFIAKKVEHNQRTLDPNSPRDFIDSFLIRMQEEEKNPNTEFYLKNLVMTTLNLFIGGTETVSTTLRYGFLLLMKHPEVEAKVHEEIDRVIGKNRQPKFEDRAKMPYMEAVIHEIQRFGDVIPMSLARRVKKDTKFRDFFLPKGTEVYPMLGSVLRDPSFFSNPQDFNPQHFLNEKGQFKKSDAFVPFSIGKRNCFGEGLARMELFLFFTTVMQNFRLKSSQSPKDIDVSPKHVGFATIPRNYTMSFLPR
Sequence of E-selectin (Homo sapiens) (P16581 whole entry, looked up): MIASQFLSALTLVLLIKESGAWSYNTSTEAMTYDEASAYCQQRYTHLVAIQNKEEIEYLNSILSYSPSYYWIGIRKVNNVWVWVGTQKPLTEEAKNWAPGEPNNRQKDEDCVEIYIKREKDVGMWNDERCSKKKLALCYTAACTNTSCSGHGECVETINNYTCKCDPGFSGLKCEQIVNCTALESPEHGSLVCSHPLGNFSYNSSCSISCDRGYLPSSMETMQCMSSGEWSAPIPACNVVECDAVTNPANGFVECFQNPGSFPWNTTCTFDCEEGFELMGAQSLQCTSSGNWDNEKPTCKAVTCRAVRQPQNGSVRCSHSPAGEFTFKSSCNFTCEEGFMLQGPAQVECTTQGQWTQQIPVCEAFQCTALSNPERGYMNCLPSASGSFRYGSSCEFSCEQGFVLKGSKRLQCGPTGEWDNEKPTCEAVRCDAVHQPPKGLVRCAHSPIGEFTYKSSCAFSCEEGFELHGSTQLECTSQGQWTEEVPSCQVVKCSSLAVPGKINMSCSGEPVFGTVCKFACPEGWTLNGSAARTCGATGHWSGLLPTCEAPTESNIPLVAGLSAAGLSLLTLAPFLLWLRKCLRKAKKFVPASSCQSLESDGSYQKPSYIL

Cc1c([N+](=O)[O-])cc2c(c1[N+](=O)[O-])C(C)(C)CC2(C)C
active: [3] 15.3 µM | [5] 7.41 µM
inactive: CD69, CD69 (gene 969) | [1] | [2] | [4] | [6]

Nc1ccc([N+](=O)[O-])cc1Cl
inactive: CD69, CD69 (gene 969) | [1] | [2] | [4] | [5]

O=P(Oc1ccccc1)(Oc1ccccc1)Oc1ccccc1
active: CD69, CD69 (gene 969) 31.6 µM | [1] 29 µM | [2] 33.7 µM | [4] 30.2 µM | [5] 32.2 µM

Cc1ccc(O)cc1C
inactive: CD69, CD69 (gene 969) | [1] | [2] | [4] | [5] | [6]

CCC(C)(C)c1ccc(O)cc1
inactive: CD69, CD69 (gene 969) | [1] | [2] | [3] | [4] | [5] | [7]

O=S(=O)(c1ccc(O)cc1)c1ccc(O)cc1
active: [8] 8.81 µM

ClC(Cl)=C(c1ccc(Cl)cc1)c1ccccc1Cl
active: CD69, CD69 (gene 969) 14.6 µM | [1] 25.9 µM | [2] 20 µM | [4] 20 µM | [5] 6.98 µM

O=[N+]([O-])c1ccccc1
inactive: CD69, CD69 (gene 969) | [1] | [2] | [3] | [4] | [5] | [6]

CCCCCCCc1ccc(O)cc1
inactive: [8]
active: CD69, CD69 (gene 969) 39.2 µM | [1] 36 µM | [2] 31.6 µM | [4] 33.1 µM | [5] 18.8 µM | [6] 37.1 µM | [8] 5.15 µM

O=C(O)C(F)(OC(F)(F)C(F)(F)C(F)(F)F)C(F)(F)F (stereo unspecified)
inactive: CD69, CD69 (gene 969) | [1] | [2] | [4] | [5] | [6]
active: [4] 9.29 µM

O=C(O)C(Cl)Cl
inactive: CD69, CD69 (gene 969) | [1] | [2] | [4] | [5] | [6]

O=S1(=O)OCC2C(CO1)C1(Cl)C(Cl)=C(Cl)C2(Cl)C1(Cl)Cl (stereo unspecified)
inactive: CD69, CD69 (gene 969) | [1] | [2] | [3] | [4] | [5] | [6]

O=S(=O)(F)C(F)(F)C(F)(F)C(F)(F)C(F)(F)C(F)(F)C(F)(F)C(F)(F)C(F)(F)F
inactive: CD69, CD69 (gene 969) | [1] | [2] | [4] | [5] | [6]

CCOS(=O)(=O)OCC
inactive: CD69, CD69 (gene 969) | [1] | [2] | [4] | [5]

CCOP(=S)(Oc1ccc([N+](=O)[O-])cc1)c1ccccc1 (stereo unspecified)
inactive: CD69, CD69 (gene 969) | [1] | [2] | [4]
active: [5] 22.6 µM

CCCCN(CCCC)SN(C)C(=O)Oc1cccc2c1OC(C)(C)C2
active: CD69, CD69 (gene 969) 27.6 µM | [1] 37 µM | [2] 32.6 µM | [3] 25 µM | [4] 33 µM | [5] 9.37 µM | [6] 24 µM

Nc1ccc2ccccc2c1
inactive: CD69, CD69 (gene 969) | [1] | [4] | [5] | [7]
active: [2] 4.16 µM

CCNc1nc(Cl)nc(NC(C)(C)C)n1
active: [1] 6.26 µM
inactive: CD69, CD69 (gene 969) | [2] | [4] | [5] | [6]

[N-]=[N+]=[N-]
inactive: CD69, CD69 (gene 969) | [1] | [2] | [4] | [5]

COP(=O)(O)OC
inactive: CD69, CD69 (gene 969) | [1] | [3] | [4] | [5] | [6]
active: [2] 0.0643 µM

CN(C)C(=O)Cl
inactive: CD69, CD69 (gene 969) | [1] | [2] | [3] | [4] | [5] | [7]

CCOP(=S)(NC(C)C)Oc1ccccc1C(=O)OC(C)C (stereo unspecified)
inactive: CD69, CD69 (gene 969) | [1] | [2] | [4] | [5] | [6]

N#Cc1c(-c2ccc(Cl)cc2)[nH]c(C(F)(F)F)c1Br
active: CD69, CD69 (gene 969) 0.472 µM | [1] 1.53 µM | [2] 0.267 µM | [4] 0.178 µM | [5] 1.86 µM
